# Data from the supplement of paper PMC8975748.
# Structures can show the parent of a compound that is named as a salt. ± gives the standard deviation of the averaged measurements.
# How the values were obtained:
# [1] = tested on: Saccharomyces cerevisiae BY4741 SeMeCo community; assay: mean cell size (pixel area) (pixels); higher = larger cells; conditions: 10 µM; 24 h; SM minimal medium
# How it was run: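 Yeast cells were fixed with paraformaldehyde, imaged by automated confocal microscopy and analysed in Harmony to obtain mean cell pixel area per well. They came from a four-plasmid fluorescent Saccharomyces cerevisiae BY4741 community, each plasmid complementing one auxotrophy and carrying a fluorescent marker. Before imaging, 70 µl of culture at OD600 = 0.3 was incubated for 24 h in SM medium in 384-well plates predosed acoustically with drug (final 10 µM). Values are means of 3 replicates. Same SeMeCo high-content imaging drug screen: Selleck FDA-approved drugs at 10 µM, 24 h in SM medium, 384-well plates, 3 replicates.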
# [2] = tested on: Saccharomyces cerevisiae BY4741 SeMeCo community; assay: z-score of prototroph abundance vs DMSO median; higher = larger share of this subpopulation than in DMSO controls; conditions: 10 µM; 24 h; SM minimal medium; subpopulation (auxotrophy): Prototroph
# How it was run: (§1)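 Automated confocal microscopy of paraformaldehyde-fixed cells was used to follow a Saccharomyces cerevisiae BY4741 community carrying four plasmids, each restoring one auxotrophy and encoding a distinct fluorescent protein. The community was pre-grown overnight to OD600 1.0, diluted to 0.3, and added at 70 µl to 384-well plates acoustically predosed with library drugs (10 µM final) for 24 h of growth in minimal SM medium. Single-auxotroph fluorescent strains set thresholds and autofluorescence correction, and each subpopulation's abundance was scored as a z-score against the vehicle-well median.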
# [3] = tested on: Saccharomyces cerevisiae BY4741 SeMeCo community; assay: z-score of subpopulation abundance vs DMSO median, subpopulation auxotrophic for M; higher = larger share of this subpopulation than in DMSO controls; conditions: 10 µM; 24 h; SM minimal medium; subpopulation (auxotrophy): M
# How it was run: as §1
# [4] = tested on: Saccharomyces cerevisiae BY4741 SeMeCo community; assay: z-score of subpopulation abundance vs DMSO median, subpopulation auxotrophic for L; higher = larger share of this subpopulation than in DMSO controls; conditions: 10 µM; 24 h; SM minimal medium; subpopulation (auxotrophy): L
# How it was run: as §1
# [5] = tested on: Saccharomyces cerevisiae BY4741 SeMeCo community; assay: z-score of subpopulation abundance vs DMSO median, subpopulation auxotrophic for U; higher = larger share of this subpopulation than in DMSO controls; conditions: 10 µM; 24 h; SM minimal medium; subpopulation (auxotrophy): U
# How it was run: as §1
# [6] = tested on: Saccharomyces cerevisiae BY4741 SeMeCo community; assay: z-score of subpopulation abundance vs DMSO median, subpopulation auxotrophic for LU; higher = larger share of this subpopulation than in DMSO controls; conditions: 10 µM; 24 h; SM minimal medium; subpopulation (auxotrophy): LU
# How it was run: as §1
# [7] = tested on: Saccharomyces cerevisiae BY4741 SeMeCo community; assay: z-score of subpopulation abundance vs DMSO median, subpopulation auxotrophic for LM; higher = larger share of this subpopulation than in DMSO controls; conditions: 10 µM; 24 h; SM minimal medium; subpopulation (auxotrophy): LM
# How it was run: as §1
# [8] = tested on: Saccharomyces cerevisiae BY4741 SeMeCo community; assay: z-score of subpopulation abundance vs DMSO median, subpopulation auxotrophic for HM; higher = larger share of this subpopulation than in DMSO controls; conditions: 10 µM; 24 h; SM minimal medium; subpopulation (auxotrophy): HM
# How it was run: as §1
# [9] = tested on: Saccharomyces cerevisiae BY4741 SeMeCo community; assay: z-score of subpopulation abundance vs DMSO median, subpopulation auxotrophic for HU; higher = larger share of this subpopulation than in DMSO controls; conditions: 10 µM; 24 h; SM minimal medium; subpopulation (auxotrophy): HU
# How it was run: as §1
# [10] = tested on: Saccharomyces cerevisiae BY4741 SeMeCo community; assay: z-score of subpopulation abundance vs DMSO median, subpopulation auxotrophic for UM; higher = larger share of this subpopulation than in DMSO controls; conditions: 10 µM; 24 h; SM minimal medium; subpopulation (auxotrophy): UM
# How it was run: as §1
# [11] = tested on: Saccharomyces cerevisiae BY4741 SeMeCo community; assay: z-score of subpopulation abundance vs DMSO median, subpopulation auxotrophic for HL; higher = larger share of this subpopulation than in DMSO controls; conditions: 10 µM; 24 h; SM minimal medium; subpopulation (auxotrophy): HL
# How it was run: as §1
# [12] = tested on: Saccharomyces cerevisiae BY4741 SeMeCo community; assay: z-score of subpopulation abundance vs DMSO median, subpopulation auxotrophic for HLM; higher = larger share of this subpopulation than in DMSO controls; conditions: 10 µM; 24 h; SM minimal medium; subpopulation (auxotrophy): HLM
# How it was run: as §1
# [13] = tested on: Saccharomyces cerevisiae BY4741 SeMeCo community; assay: z-score of subpopulation abundance vs DMSO median, subpopulation auxotrophic for HUM; higher = larger share of this subpopulation than in DMSO controls; conditions: 10 µM; 24 h; SM minimal medium; subpopulation (auxotrophy): HUM
# How it was run: as §1
# [14] = tested on: Saccharomyces cerevisiae BY4741 SeMeCo community; assay: z-score of subpopulation abundance vs DMSO median, subpopulation auxotrophic for LUM; higher = larger share of this subpopulation than in DMSO controls; conditions: 10 µM; 24 h; SM minimal medium; subpopulation (auxotrophy): LUM
# How it was run: as §1
# [15] = tested on: Saccharomyces cerevisiae BY4741 SeMeCo community; assay: z-score of subpopulation abundance vs DMSO median, subpopulation auxotrophic for HLUM; higher = larger share of this subpopulation than in DMSO controls; conditions: 10 µM; 24 h; SM minimal medium; subpopulation (auxotrophy): HLUM
# How it was run: as §1
# [16] = tested on: Saccharomyces cerevisiae BY4741 SeMeCo community; assay: z-score of subpopulation abundance vs DMSO median, subpopulation auxotrophic for H; higher = larger share of this subpopulation than in DMSO controls; conditions: 10 µM; 24 h; SM minimal medium; subpopulation (auxotrophy): H
# How it was run: as §1
Compound,mean cell size [1],z-score of prototroph abundance [2],z-score of subpopulation abundance [3],z-score of subpopulation abundance [4],z-score of subpopulation abundance [5],z-score of subpopulation abundance [6],z-score of subpopulation abundance [7],z-score of subpopulation abundance [8],z-score of subpopulation abundance [9],z-score of subpopulation abundance [10],z-score of subpopulation abundance [11],z-score of subpopulation abundance [12],z-score of subpopulation abundance [13],z-score of subpopulation abundance [14],z-score of subpopulation abundance [15],z-score of subpopulation abundance [16]
CN(C)CCc1c[nH]c2ccc(CS(=O)(=O)N3CCCC3)cc12 [Almotriptan Malate],12.4 ± 0.14,0.66,-0.37,0.74,-0.42,0.07,-0.71,-1.15,0,-0.12,-0.69,-0.23,-0.91,-0.23,-0.37,–
CCC(=O)NS(=O)(=O)c1ccc(-c2c(-c3ccccc3)noc2C)cc1 [Parecoxib Sodium],12.39 ± 0.068,-1.76,0.75,0.68,0.97,0.31,1,1.65,0.55,0.8,1.38,0.26,–,1.18,0.78,0.01
CC1=C(C(=O)O)N2C(=O)[C@@H](NC(=O)[C@H](N)C3=CCC=CC3)[C@H]2SC1 [Cefradine],12.12 ± 0.02,0.86,-0.36,0.14,0.07,-1.14,-0.58,-0.73,-0.92,-0.6,0.06,0.04,–,-0.81,0.1,-0.04
Nc1ccc(S(=O)(=O)Nc2ncccn2)cc1 [Sodium sulfadiazine],–,-0.25,0.4,0.56,0.32,0.3,0.18,0.17,–,-0.13,–,-0.23,-0.68,0.15,0.02,-0.33
CSCC1CN(/N=C/c2ccc([N+](=O)[O-])o2)C(=O)O1 (stereo not drawn) [Nifuratel],13.05 ± 0.13,1.73,3.2,3.68,-7.52,-5.94,–,1.92,-5.85,-7.21,4.21,2.19,-2.83,-2.95,1.35,5.51
O=C1[C@H]2CCCC[C@H]2C(=O)N1CCCCN1CCN(c2nsc3ccccc23)CC1 [Perospirone hydrochloride],12.5 ± 0.18,–,-0.63,0.16,0.1,0.24,-0.76,–,0.13,–,–,0.02,-0.23,0.12,-0.08,-0.14
CN(Cc1ccc(C(C)(C)C)cc1)Cc1cccc2ccccc12 [Butenafine HCl],–,1.36,0.23,-0.23,–,-1.41,-0.39,–,-0.86,–,-0.63,-0.42,-1.45,-0.75,0.01,-0.76
O=C1CC2(CCCC2)CC(=O)N1CCCCN1CCN(c2ncccn2)CC1 [Buspirone HCl],–,0.7,-1.82,0.76,0.5,1.78,-0.34,–,-0.07,-1.32,0,-0.1,-0.84,–,–,-0.72
C[N+](C)(C)CCO.[Cl-] [Choline Chloride],12 ± 0.25,0.21,-1.56,-0.08,0.8,0.54,-0.75,-1.2,–,0.32,-0.62,-0.83,–,0.75,-0.62,-0.8
CCc1nc(N)nc(N)c1-c1ccc(Cl)cc1 [Pyrimethamine],12.3 ± 0.38,0.23,-0.13,-0.63,-0.01,-0.16,–,-0.27,-0.29,–,-0.25,-0.3,0.42,0.49,-0.2,-0.47
CN(C/C=C/C#CC(C)(C)C)Cc1cccc2ccccc12 [Terbinafine HCl],12.27 ± 0.088,-0.62,1.09,-0.84,1.03,0.54,-0.74,–,–,1.94,-0.47,-0.22,1.65,0.47,–,-0.56
COc1ccc(-c2nc3cc(C4=NNC(=O)CC4C)ccc3[nH]2)cc1 (stereo not drawn) [Pimobendan],12.31 ± 0.12,-0.89,0.83,1.93,-0.84,0.46,1.71,0.78,-0.28,-0.05,0.79,0.33,–,1.6,–,0.76
O=C1C(=O)c2ccccc2C(O)=C1C1CCC(c2ccc(Cl)cc2)CC1 (stereo not drawn) [Atovaquone],–,-0.82,-0.46,1.54,-0.2,0.47,1.39,–,0.94,0.03,1.12,0.84,0.71,1.22,0.68,1.46
